# Data taken from PubChem BioAssay AID504465 (National Center for Advancing Translational Sciences (NCATS), 2011).
# About 210 (10%) of roughly 2,100 compounds were called active. Inconclusive results (about 53%) are left out. This is one part of the list. Unmarked numbers belong to inactive results. Calls come from the whole dose curve; as a rule, active = well fitted inhibition curve with a large enough effect; inconclusive = small, poorly fitted or top-dose-only effect, or effect the other way; inactive = no such curve, though single readings can be large or run the other way.
# Assay: IN Cell qHTS Assay for Inhibitors of the mTORC1 Signaling Pathway in MEF (Tsc2-/-, p53-/-) Cells: Sytravon; note: nearly all actives have a fitted effect of over 60% in size
# Settings: phospho-rpS6 immunofluorescence, 24 h; series mostly up to 38.3 µM; activity, negative = inhibition: at the top concentration
# From the text: NIH Molecular Libraries Probe Production Centers Network [MLPCN] NIH Chemical Genomics Center [NCGC] MLPCN Grant: NS059428-01 Assay Submitter (PI): Blenis, John; Hoffman, Greg; Harvard University NCGC Assay Overview: Thee mammalian target of rapamycin (mTOR) is an intracellular serine/threonine kinase Aberrant regulation of mTOR signaling plays a causative role in a number of human diseases, including cancer, benign tumors such as lymphangioleiomyomatosis (LAM) and Tuberous Sclerosis Complex (TSC), and metabolic diseases such as diabetes and obesity. This project aims to identify inhibitors of ribosomal protein S6 (rpS6) phosphorylation. The phosphorylation of rpS6 is a key event downstream of mTOR activation. The assay uses a phospho-specific antibody of phospho-rpS6 to detect inhibitors of mTOR activation. Mutations in the Tsc1 and Tsc2 genes are the underlying genetic lesions responsible for TSC, causing constitutive activation of the mTORC1 pathway and leading to profound effects on cell metabolism. Aberrant metabolism in cancer has recently received significant attention as a target to develop therapeutic agents in the treatment of cancer1. As Tsc2-/- cells have lost the ability to respond to energy and growth factor deprivation, these cells are unable to properly down regulate cellular biosynthetic processes in response to metabolic stress, and are thus extremely sensitive to glucose deprivation-induced death.2 A central goal of this project is to explore the unique cell survival and metabolic properties of cells with Tsc1 or Tsc2 by screening for compounds that selectively target the Tsc2-/- MEFs by screening both Tsc2-/- and WT MEF cell lines. We hope to better understand these aspects of TSC physiology in order to exploit them for therapeutic benefit.
# NCGC IN Cell Assay Protocol: For quantitative high throughput analysis of mTORC1 signaling, we developed a cell-based assay for immuno-fluorescence based detection of rpS6 phosphorylation on the Acumen Explorer that will be used a platform for the primary small molecule screen. Mouse embryonic fibroblasts (MEFs) are cultured in 1536-well plates using DMEM + 10% FBS. Twenty-four hrs after plating, test compounds (solubilized in DMSO) are delivered and incubated with the cells for 24 hrs at 37 degree Celsius. Following the incubation, media with compound is aspirated and the cells are fixed in 4% paraformaldehyde (PFA) containing PBS + 0.2% TX-100. Next, PFA is aspirated, cells are washed two times with PBS plus 0.2% TX-100 and the cells are blocked for 1 hr at room temperature (blocking buffer: LiCOR Blocking Buffer plus 0.2% TX-100). This is followed by aspiration and staining with Alexa-488 conjugated-phospho-rpS6 Ser235/236 antibody for 2 hours at room temperature (Cell Signaling Technology # 4803, 1:50 dilution in blocking buffer). Cells are washed two times with PBS plus 0.2% TX-100, and stained with 10 uM propidium iodide (PI) for 20-25 minutes for cell number measurement (1:500 dilution of Hoescht staining is also added for IN Cell imaging). Active wells which are selected (based on Acumen results) are imaged on the IN Cell 1000 (GE Healthcare) using the D360/40X and HQ480/40X excitation filters for the Hoechst and Alexa-488 cytoplasmic stains, respectively. The fluorescence emission filters used were HQ460/40M and HQ535/50M for the Hoechst and Alexa-488 cytoplasmic stains, respectively. The normalized phospho-S6 staining is calculated as the ratio of […] for the single concentration rapamycin control (7.5 nM) and DMSO columns. […] Inhibition of the pathway is defined based on the normalized phospho-S6 intensity in rapamycin treated cells. Each treatment is reported as the % positive cells in the well, where thresholds are defined by selecting wells with the highest and lowest signal and differentiating between the % non-active and % active populations. […]
# Potency is the fitted concentration of half-maximal effect.
Compound,"activity, negative = inhibition",Potency
Cc1ccc2nc(/C(C#N)=C/c3cccc(Br)c3)[nH]c2c1,-32%,–
Cc1cc(C)cc(NC(c2cccc(Cl)c2)c2nnc(-c3ccccc3)o2)c1 (stereo not drawn),20.8%,–
Cc1oc2ccc(O)c(CN(C)Cc3ccccc3)c2c1C(=O)Nc1cccc(Cl)c1C,-17.4%,–
CCOC(=O)c1cnc2ccc(C)cc2c1Nc1ccc(OCc2ccccc2Cl)cc1,-12.1%,–
COc1cccc(-c2noc(CCCC(=O)NCc3ccco3)n2)c1,-11.3%,–
CC(=O)Nc1cccc(NC(=O)C(=O)NCCc2sc(-c3ccccc3)nc2C)c1,–,2.33 µM (active)
CCCCN(CCCC)CCCNC(=O)c1cc(-c2ccc(Cl)s2)nc2ccccc12,25.2%,–
O=C(NCCc1ccccc1Cl)c1sc2ncccc2c1-n1cccc1,1.3%,–
COc1ccc(CNC(=O)CCCc2cn(C)c3ccccc23)c(OC)c1,6.25%,–
COc1ccc(-n2ncc3c(NCCCOC(C)C)ncnc32)cc1,-3.87%,–
CC(C)Oc1ccccc1-c1nc(SCC(=O)c2ccc(F)cc2)n[nH]1,-19.3%,–
Cc1[nH]n2c(=O)cc(-c3ccc(Cl)cc3)nc2c1-c1ccccc1,-21.5%,–
CCOC(=O)Cn1c(=O)n(C2CCCCC2)c2nc(-c3cccc(C)c3)nc(C(N)=O)c21,-0.928%,–
COc1cccc(NS(=O)(=O)c2ccc3c(c2)CCCN3C(=O)C2CCC2)c1,-3.21%,–
CCOc1ccc(S(=O)(=O)N(C(=O)c2ccncc2)c2ccc3oc(C)c(C(=O)OC)c3c2)cc1,–,3.29 µM (active)
COc1ccc(CCNC(=O)c2nn(C)c3c2CSc2ccccc2-3)cc1OC,-7.86%,–
Cc1ccc(NC(=O)N2CC3CCCN3c3ccccc32)cc1Cl (stereo not drawn),1.3%,–
O=C(Nc1ccc(Cl)c(C(F)(F)F)c1)c1ccc2c(c1)CCN2S(=O)(=O)c1ccccc1,-10.2%,–
Cc1ccc(Cl)cc1N1CCN(C(=O)c2cnn(-c3ccc(Cl)cc3)c2C2CCNCC2)CC1,–,13.1 µM (active)
CC(=O)Nc1ccc(NC(=O)c2nc(S(=O)(=O)Cc3ccc(F)cc3)ncc2Cl)cc1,–,8.26 µM (active)
Cc1ccc(S(=O)(=O)N2CCc3cc(C(=O)Nc4ccc(C(F)(F)F)cc4)ccc32)cc1,-1.55%,–
CCCCS(=O)(=O)c1oc(-c2cccs2)nc1S(=O)(=O)c1ccccc1,–,0.585 µM (active)
CCC(=O)N1CCc2cc(Br)cc(S(=O)(=O)N3CCCC(C(=O)Nc4ccc(CC)cc4)C3)c21 (stereo not drawn),-0.347%,–
COc1cc(/C=C/c2nc(C#N)c(N3CCCCCC3)o2)cc(OC)c1OC,-24.2%,–

Compound,"activity, negative = inhibition",Potency
Cc1cc(C)c2c(=O)cc(CSCC(=O)Nc3nnc(C)s3)[nH]c2c1,-13.5%,–
CCCOC(=O)c1cccc(NC(=O)c2c(-c3ccccc3Cl)noc2C)c1,0.806%,–
Cc1cccc(NS(=O)(=O)c2ccc3[nH]c4c(c3c2)CCCCCC4)c1,-4.07%,–
COc1ccc(-c2ccc3c(N)c(C(=O)Nc4ccc(C(F)(F)F)cc4)sc3n2)cc1OC,–,0.233 µM (active)
O=c1ccc(-c2ccccc2)nn1Cc1ccc(F)cc1Cl,-5.19%,–
Cc1cccc(-n2cnc3cc(C(=O)NC4CCCCCC4)ccc32)c1,-13.7%,–
COC(=O)c1c(-c2ccc(Cl)cc2)noc1N1CCN(c2cccc(C(F)(F)F)c2)CC1,14.6%,–
Cc1noc2ncnc(N3CCN(c4ccccc4F)CC3)c12,-0.0728%,–
CCOc1ccccc1CNC(=O)CCc1cn(C)c2ccccc12,6.25%,–
Cc1cccc(N2CCN(C(=O)Cn3c(=O)c4cccn4c4ccc(F)cc43)CC2C)c1 (stereo not drawn),-19.3%,–
CCOC(=O)c1c(NC(=O)c2ccc(S(=O)(=O)N3CCC(C)CC3)cc2)sc2c1CCN(C(C)C)C2,6.25%,–
CCc1ccccc1NC(=O)CSc1nnc(COc2ccccc2Cl)o1,2.63%,–
CCc1cnc2c(c1SCC(=O)NCc1ccccc1)c(=O)n(C)c(=O)n2C,0.735%,–
COc1ccc(Cl)cc1NC(=O)c1c(NCc2cccnc2)sc2c1CCC(C)C2 (stereo not drawn),0%,–
CCS(=O)(=O)c1ncc(Cl)c(C(=O)N(Cc2ccccc2)Cc2ccco2)n1,–,3.69 µM (active)
Cc1cc(C)c(NS(=O)(=O)c2ccc(-c3cnc(C4CC4)o3)cc2)c(C)c1,–,11.7 µM (active)
COc1ccc(Nc2nc(Nc3ccc(OC)cc3OC)nc(N3CCOCC3)n2)c(OC)c1,–,1.31 µM (active)
O=C(Nc1cc(Cl)cc(Cl)c1)c1ccc(F)c(S(=O)(=O)NC2CCCCC2)c1,6.25%,–
CCOC(=O)c1cc(-c2ccccc2)n(CCC(=O)Nc2ccc(C(F)(F)F)cc2)c1C,0%,–
COc1ccccc1NC(=O)C1=C(C)Nc2nc(SCc3ccccc3)nn2C1c1cccs1 (stereo not drawn),-16.2%,–
CC1CCCCN1CCCNC(=O)c1cc(Sc2cccc(Cl)c2)nc2ccccc12 (stereo not drawn),6.25%,–
COc1ccccc1Nc1c2c(nc3ccc(NC(=O)c4ccc(OC)c(OC)c4)cc13)CCCC2,–,1.65 µM (active)
CCOC(=O)c1c(NC(=O)c2nc(S(C)(=O)=O)ncc2Cl)sc(C(C)=O)c1C,–,5.85 µM (active)
O=S(=O)(NCC(c1ccco1)S(=O)(=O)c1ccccc1)c1cc(F)ccc1F (stereo not drawn),-5.98%,–
